High-throughput results deposited in PubChem by several laboratories.
BoNT F protease – blocks Botulinum neurotoxin F light chain protease. AID 588497. Multiplex microsphere protease cleavage assay, flow cytometry. hit rate 0.22% among 360,000. inhibition, % at 10 µM; in the data active = inhibition above about 35%, passing the limit was not always enough; inconclusive = no clear call, values can overlap the other calls; also: plate controls were buffer without enzyme for full effect and enzyme alone for no effect
Anthrax LF inh2 – anthrax lethal factor protease inhibition; AID 588501; multiplex microsphere protease cleavage assay, LF; hit rate 0.12% among 360,000; inhibition, % at 10 µM; also: plate controls were buffer without enzyme for full effect and enzyme alone for no effect
FBA Mtb inh – inhibitors of M. tuberculosis fructose-bisphosphate aldolase | P9WQA3 | hit rate 2.3% among 360,000 | purified M. tuberculosis FBA, fluorescence read-out | AID 588726 | inhibition, % at 1 µM; in the data active = inhibition above about 27%;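 also: 0% = vehicle and 100% = reference inhibitor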
BoNT A protease – blocks Botulinum neurotoxin A light chain protease | inhibition, % at 10 µM | multiplex microsphere protease substrate cleavage, flow cytometry | hit rate 0.17% among 360,000; also: plate controls were buffer without enzyme for full effect and enzyme alone for no effect
GDH-TPI counter – inhibits GDH-TPI coupling enzymes, artifact for Mtb FBA screen | GDH-TPI coupled enzyme counterscreen, NADH absorbance | hit rate 1.2% among 360,000 | AID 588335 | inhibition, % at 4.8 µM; in the data active = inhibition above about 30%;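 also: 0% = DMSO wells and 100% = wells lacking the enzyme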
Bead autofluor – counter-screen for toxin protease inhibitors: compound fluorescence; compound autofluorescence counterscreen, microsphere flow cytometry; active compounds read high; fluorescence intensity (no concentration beside the values); hit rate 3.1% among 360,000; AID 624483; in the data active = fluorescence intensity above about 16000; inconclusive = no clear call, values can overlap the other calls
* marks the source's active call; other numbers are inactive results; ? = inconclusive; . = no result given; + = active, no number. Hits are enriched below; roughly 6.7% of the tested compounds scored in any of these assays. Rule as the data show it, unless noted: active = inhibition above about 30%; inconclusive = no clear call, values can overlap the other calls; inactive = below that.

SMILES | BoNT F protease | Anthrax LF inh2 | FBA Mtb inh | BoNT A protease | GDH-TPI counter | Bead autofluor
CCCCCCSc1cccc(-c2nc3ccc(C)cn3c2NCc2ccccc2)c1 | 0 | -10 | 36* | 0 | 9 | 3587
COC(=O)c1ccc(Cn2c(C)c(C(=O)NCc3ccco3)sc2=O)o1 | 4 | 0 | 3 | 0 | 15 | 3844
COc1ccc(N2C(=O)CCC2=O)cc1 | 5 | -2 | -3 | ? | 6 | 20610*
Cn1cc(Br)c(C(=O)N/N=C/c2cc3ccccc3nc2Cl)n1 | -17 | -3 | 4 | -4 | 31* | 6708
CC(C)(C)OC(=O)NCCC(=O)N/N=C/c1ccc2ncccc2c1 | ? | -20 | 2 | ? | 3 | 3662
CC1C(c2ccccc2)N(C)C(c2ccccc2)CC1(O)c1ccccc1 (stereo not drawn) | -7 | -6 | 0 | -6 | 0 | 17483*
COc1ccc(NC(=O)CC2(CC(=O)O)CCCC2)cc1 | -5 | 12 | 3 | -3 | 13 | 3381
CCOC(=O)N1CCN(C(=O)CSCC(=O)Nc2nc(-c3ccc4c(c3)OCO4)cs2)CC1 | 2 | -6 | 0 | 2 | -11 | 19205*
CCOc1ccc(N(Cc2cc3ccc(C)cc3[nH]c2=O)C(=O)COC)cc1 | -5 | 0 | -3 | 0 | 9 | 4792
Cn1cccc1/C=C1/SC(=O)N(CC(=O)N2CCCC2)C1=O | -6 | 0 | -2 | 1 | 7 | 4111
CCN(CC)S(=O)(=O)c1ccc2c3c(cccc13)C(=O)N2 | -7 | 0 | 6 | -1 | 16 | 6024
Cc1ccc(OCC(=O)Nc2ccc(S(=O)(=O)NC3=NCCCCC3)cc2)cc1 | 4 | 1 | -3 | 0 | 7 | 3593
Cc1nn(C)c(C)c1/C=N/NC(=O)C(C)(C)Oc1ccc(Cl)cc1 | -2 | -5 | -2 | ? | 4 | 24501*
CCC(=O)NC(=S)Nc1cccc(-c2nc3ncccc3o2)c1 | -2 | 1 | -1 | 0 | 10 | 2087
CCOP(=O)(OCC)c1nc(-c2ccccc2)oc1N1CCCCC1 | 2 | 1 | + | -1 | 1 | 3604
CC(=O)NCCn1c(C)cc2ccccc21 | 2 | 21 | 6 | 8 | 13 | 5295
CCN(CC)c1ccc(C2=NNC(=O)CC2C)cc1[N+](=O)[O-] (stereo not drawn) | -1 | -2 | -6 | -1 | 31* | 11119
CC1CC(c2ccccc2)n2nc(NC(=O)c3ccco3)nc2N1 (stereo not drawn) | ? | 0 | -6 | 2 | -10 | 3609
C/C(=N\NC(=O)c1ccc(F)cc1)c1ccc(N2CCOCC2)cc1 | 3 | 0 | 2 | 0 | 18 | 2841
COc1ccc(/C=N/NC(=O)c2ccc3c(c2)OCCO3)cc1[N+](=O)[O-] | -4 | 1 | -4 | 0 | 18 | 2007
COc1cc(NS(=O)(=O)c2ccc(NC(=O)c3ccco3)cc2)nc(OC)n1 | -7 | -4 | 1 | -6 | 5 | 17434*
O=C(O)CCCCCN1C(=O)/C(=C\c2ccncc2)SC1=S | 0 | 0 | 3 | 0 | 16 | 2532
COc1cc(-c2nc(-c3cccnc3)no2)cc(OC)c1OC | 1 | 1 | 0 | 0 | 1 | 2042
COCCN(C(=O)c1cc(-c2ccccc2Cl)nc2ccccc12)c1c(N)n(CC(C)C)c(=O)[nH]c1=O | 3 | 4 | 4 | 0 | 10 | 2974
CSc1nc2[nH]ncc2c(=O)n1-c1ccccc1 | 7 | 2 | -3 | 1 | -9 | 2098
SMILES | BoNT F protease | Anthrax LF inh2 | FBA Mtb inh | BoNT A protease | GDH-TPI counter | Bead autofluor
Cn1c(C(=O)N2CCN(c3nc4ccccc4s3)CC2)cc2sccc21 | -3 | -4 | 0 | 0 | 7 | 19151*
Cc1cc(C(N)=O)c2cc(Br)ccc2n1 | -3 | 0 | 0 | -2 | 3 | 20846*
CCSc1nnc(NC(=O)c2c(-c3ccccc3Cl)noc2C)s1 | ? | 6 | 2 | 1 | 0 | 2892
O=S(=O)(c1cccc2cccnc12)N1CCN(c2ccc(F)cc2)CC1 | -4 | -4 | -1 | -1 | 1 | 4803
Cc1c(O)c(CN2CCCCC2)cc2c1oc(=O)c1ccccc12 | -8 | 1 | 3 | 1 | 1 | 3152
O=C(N/N=C/C=C/c1ccco1)c1ccncc1 | . | . | 4 | . | 24 | .
CCOC(=O)C(=Cc1ccc(-c2ccsc2C(=O)OC)o1)C(=O)OCC | 1 | 0 | -1 | 1 | 16 | 22339*
N#CCCN(Cc1ccccc1)C(=S)NC(=O)c1ccccc1 | 2 | -1 | -3 | ? | 8 | 21936*
CCCCCn1c(=N)c(S(=O)(=O)c2ccc(Br)cc2)cc2c(=O)n3cccc(C)c3nc21 | 17 | 13 | -1 | 11 | -2 | 4863
CSc1ccc(/C=N/NC(=O)c2ccc3nc[nH]c3c2)cc1 | -2 | -4 | 2 | 0 | 48* | 3439
c1ccc2c(c1)CC(N1CCCCC1)c1ccccc1S2 (stereo not drawn) | -12 | 0 | -3 | 0 | 1 | 5100
CCCCn1c2nc3ccccc3nc2c2c(=O)n(CC(C)C)cnc21 | 2 | 2 | 2 | 2 | 6 | 4882
CC1CCN(C(=O)C2COc3ccccc3O2)CC1 (stereo not drawn) | -1 | 11 | 0 | 0 | 1 | 8617
COc1cc2c(cc1OC)-c1cc(NC3CCCC3)nc(=O)n1CC2 | 1 | -4 | 6 | ? | 27 | 22438*
Cc1ccc(C(=O)C(OC(=O)CN2C(=O)c3ccccc3C2=O)c2ccccc2)cc1 (stereo not drawn) | -5 | 2 | 0 | 0 | -1 | 10662
COC(=O)CSc1nnc(CNC(=O)c2cc(OC)c(OC)c(OC)c2)n1C | 6 | -5 | 3 | 0 | -14 | 9507
O=C(NCc1cccs1)c1cnc2sccn2c1=O | 5 | -2 | 2 | -1 | 45* | 4179
CCOc1ccccc1-n1c(SCC(=O)NC)nnc1-c1ccco1 | -10 | -6 | 0 | -6 | 6 | 17639*
c1ccc2c(Nc3nnc(-c4ccncc4)s3)cccc2c1 | -16 | -9 | 0 | -2 | 38* | 11910
COc1ccc(C(C)=O)cc1CN1C(=O)C(C)N(c2ccc(C)cc2)C1=O (stereo not drawn) | 5 | -7 | 1 | ? | -4 | 18676*
Cc1ccc(Nc2nc(N)c(C#N)c(CC#N)c2C#N)cc1 | -6 | -5 | -2 | 0 | 38* | 4332
C=CCn1c(Cc2ccc(OC)cc2)nnc1SCC(N)=O | 2 | -6 | 0 | 2 | 3 | 22116*
Cc1ccc(NC(=O)C2CCCN(S(=O)(=O)c3cccc4cccnc34)C2)cc1 (stereo not drawn) | 5 | -2 | 1 | 1 | -1 | 5597
O=C1C(Cl)=C(NCCN2CCCCC2)C(=O)c2ccccc21 | -4 | -2 | -11 | 0 | 12 | 2728
CN(C)CCCNC(=O)c1ccccn1 | -4 | 1 | -1 | -1 | 3 | 16671*
